# Values joined by “and” are separate entries in the source; they are usually repeats but may differ in a detail not shown here. Equal values may be shown once. Active and inactive are the calls of the source.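 Rule for the calls, unless noted: active = normalized viability below 100% at a tested concentration; inactive = the rest.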
# Tests used:
# [1] = compounds altering viability of human ES cells (AID 493140; call rule not given here;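 note: cells exposed to compounds for four days before counting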); details: human embryonic stem cell survival screen; stronger effect = higher value
# [2] = P. berghei load reduction in hepatocytes – cell-based, HepG2, luciferase luminescence, HepG2 viability, primary screen (AID 624349; in the data active = parasite load remaining mostly below about 12%, no sharp cut-off; inactive = mostly above about 10%;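 note: 100% = mean of DMSO negative control wells on the same plate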); details: P. berghei liver stage in HepG2, luciferase luminescence, concentration not given here; parasite load remaining: stronger effect = lower value; viability: measured here: HepG2 viability without parasites
# [3] = Wnt pathway potentiators raising nuclear beta-catenin – imaging, WNT3A-conditioned medium, mouse C2C12, NPC library, primary screen (AID 1117326; in the data active = nuclear beta-catenin stimulation mostly above about 4.2%, no sharp cut-off; inactive = mostly below about 10%); details: stronger effect = higher value
# [4] = stimulators of insulin release from INS-1E, primary screen, cell-based, 5 mM glucose, NPC library (AID 1117329;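 active = compound raises insulin release from rat beta cells at 5 mM glucose, no numeric limit stated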); details: rat INS-1E insulin secretion, at 10 µM, stronger effect = higher value
# [5] = growth inhibition of GSK3B-pretreated HCT116 cells – cell-based, CellTiter-Glo, 0.2 to 20 µM (AID 1117336;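 active = compounds lowering colon cancer cell viability after pretreatment blocking the GSK3B kinase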); details: HCT116 viability after GSK3B inhibitor, at 20 µM, stronger effect = higher value
# [6] = inhibition of endothelial tube formation, primary screen, imaging, VEGF stimulated, CD31 staining, tube area, NPC library (AID 1117340;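 active = compound that reduces growth-factor-driven endothelial tube area in a mixed cell culture, no cutoff stated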); details: VEGF-stimulated ADSC/ECFC co-culture, at 10 µM, stronger effect = higher value
# [7] = GLP1 release stimulators, primary, NCI-H716, NPC library (AID 1117341;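 active = compound raises GLP1 secretion from the human gut endocrine cells, with no numeric limit stated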); details: NCI-H716 cells, at 10 µM, stronger effect = higher value
# [8] = HCT116 colon cancer cell growth inhibition, primary screen, CellTiter-Glo luminescence, NPC library (AID 1117342;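 active = compounds that lower survival of HCT116 colon cancer cells in the luminescence readout, no numeric limit stated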); details: at 20 µM (top of the series)
# [9] = reduced SW480 viability measured with CellTiter-Glo, NPC library, primary (AID 1117343;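 active = compounds that lower viability of the colon cancer cells in the luminescence readout, with no numeric limit stated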); details: CellTiter-Glo luminescence; at 20 µM (top of the series) unless noted
# [10] = NPC library primary testing for decreased DLD-1 cell viability via CellTiter-Glo (AID 1117346;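 active = compounds that lower survival of DLD-1 colon cancer cells in the luminescence readout, no cutoff given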); details: DLD-1 viability, CellTiter-Glo luminescence; at 20 µM (top of the series)
# [11] = EMT-state selective cytotoxicity in co-culture – imaging, PC-3E GFP, TEM4-18 mCherry, primary screen (AID 1345086;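 active = compounds killing one labelled cell type while sparing the other, by normalised counts and ratio limits, not self-fluorescent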;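 for all read-outs here: cells exposed to compound for 72 h before imaging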;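 for red/green cell ratio (normalised): normalised mesenchymal count divided by normalised epithelial count so high means epithelial killing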); details: PC-3E GFP / TEM4-18 mCherry co-culture, imaging cell counts, at 1 µM; for red/green cell ratio (normalised): actives lie on both sides, counts scaled to control wells, 1 = unselective
# [12] = viability loss with induced miR-34 in A549 – imaging, A549 dox-inducible miR-34, nuclei and caspase counts, primary screen (AID 1347080;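 active = compounds whose cell count with miR-34 switched on is under 0.7 times the count with it off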); details: A549 miR-34 inducible, Hoechst nuclei count, 48 h
# [13] = MELAS cybrid and Rieske KO viability enhancers – cell-based, MELAS cybrids, Rieske KO mouse fibroblasts, CellTiter-Glo, primary screen (AID 1508586;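 active = mean z-score across replicates of 1.96 or higher in either the MELAS or the Rieske mutant cell line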;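 note: z relative to plate mean and SD of compound and empty wells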); details: low glucose
# [14] = target: NAD(+) hydrolase SARM1 (Homo sapiens) (UniProt Q6SZW1); experiment: blocking NAD cleavage by SARM1 SAM-TIR – cell lysate, NAD-Glo luminescence (AID 1508614;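 active = compound whose remaining NAD level is above about 45 nM, limit read from the data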;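 note: higher remaining NAD means stronger inhibition of SARM1 NADase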); details: SAM-TIR HEK293T lysate NADase, at 1 µM, stronger effect = higher value
# [15] = drug combination growth inhibition, ovarian cancer – cell-based, oncology-focused library, rucaparib conditional, profiling panel (AID 1508598); details: patient-derived ovarian cancer cells, CellTiter-Glo viability, 144 h, stronger effect = lower value
# [16] = measured here: epithelial PC-3E GFP cell survival
# [17] = measured here: mesenchymal TEM4-18 mCherry cell survival
# [18] = stronger effect = lower value, cell number ratio, induced over uninduced
# [19] = measured here: relative caspase fold change +Dox/-Dox
# [20] = measured here: total cells with miR-34 induction, stronger effect = lower value
# [21] = measured here: total cells without miR-34 induction
# [22] = MELAS cybrid survival, CellTiter-Glo 48 h, stronger effect = higher value
# [23] = Rieske KO mouse fibroblast survival, CellTiter-Glo 72 h
# Chain of NAD(+) hydrolase SARM1 (Homo sapiens) (Q6SZW1 whole entry, looked up): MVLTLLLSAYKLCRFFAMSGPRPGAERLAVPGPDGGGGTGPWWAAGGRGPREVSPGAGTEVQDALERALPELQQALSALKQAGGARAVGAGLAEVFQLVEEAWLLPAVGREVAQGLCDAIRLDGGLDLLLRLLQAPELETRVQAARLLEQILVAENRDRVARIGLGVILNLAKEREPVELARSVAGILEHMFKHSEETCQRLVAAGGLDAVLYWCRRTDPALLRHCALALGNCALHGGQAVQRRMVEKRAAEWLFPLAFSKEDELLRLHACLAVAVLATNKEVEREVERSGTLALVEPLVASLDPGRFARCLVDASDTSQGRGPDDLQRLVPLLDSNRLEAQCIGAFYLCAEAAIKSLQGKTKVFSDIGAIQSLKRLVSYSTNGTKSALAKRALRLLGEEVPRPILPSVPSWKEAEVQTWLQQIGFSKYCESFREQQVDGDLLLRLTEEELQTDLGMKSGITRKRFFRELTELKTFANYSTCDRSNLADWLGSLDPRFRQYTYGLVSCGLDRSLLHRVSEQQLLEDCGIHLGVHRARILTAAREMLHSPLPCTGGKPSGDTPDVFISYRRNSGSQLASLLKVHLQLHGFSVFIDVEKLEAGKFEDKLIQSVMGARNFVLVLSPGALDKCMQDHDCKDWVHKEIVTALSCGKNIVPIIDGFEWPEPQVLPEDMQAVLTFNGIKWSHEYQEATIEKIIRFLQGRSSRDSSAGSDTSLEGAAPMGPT
compound,measurement,setting,value
O=C(O)[C@H](O)[C@@H](O)[C@H](O[C@@H]1O[C@H](CO)[C@H](O)[C@H](O)[C@H]1O)[C@H](O)CO,survival,[1],11.8 (inactive)
same,parasite load remaining,[2],68% (inactive) and 86.7% (inactive)
same,viability,[2],96.5% and 74.2%
same,nuclear beta-catenin stimulation,[3]; at 10 µM,-1.5% (inactive)
same,nuclear beta-catenin stimulation,"[3]; stimulation, at 2 µM",-0.6%
same,insulin secretion stimulation,[4],5.9% (inactive)
same,viability decrease,[5],94.4% (active)
same,tube area decrease,[6],-14.9% (inactive)
same,GLP1 secretion stimulation,[7],-3.6% (inactive)
same,inhibition of viability,[8],93% (active)
same,viability decrease (inhibition),[9],94% (active)
same,viability decrease (inhibition),[10],99.7% (active)
same,red/green cell ratio (normalised),[11],1.06 (inactive)
same,normalised cell number,[11]; [16],1.17
same,normalised cell number,[11]; [17],1.23
same,fold change,[12]; [18],0.847 (inactive)
same,fold change,[12]; [19],1.47
same,cell count,[12]; [20],8980
same,cell count,[12]; [21],10600
CC(=O)c1ccc2c(c1)N(CCCN(C)C)c1ccccc1S2,survival,[1],4.75 (inactive)
same,parasite load remaining,[2],84% (inactive) and 65.2% (inactive) and 28% (inactive)
same,viability,[2],104% and 77.6% and 98.4%
same,nuclear beta-catenin stimulation,[3]; at 10 µM,0.3% (inactive)
same,nuclear beta-catenin stimulation,"[3]; stimulation, at 2 µM",1.4%
same,insulin secretion stimulation,[4],17.4% (inactive)
same,viability decrease,[5],50.2% (active)
same,tube area decrease,[6],12.5% (inactive)
same,GLP1 secretion stimulation,[7],11.1% (inactive)
same,inhibition of viability,[8],55.9% (active)
same,viability decrease (inhibition),[9],110% (active)
same,viability decrease (inhibition),[10],24.9% (inactive)
same,red/green cell ratio (normalised),[11],0.9 (inactive)
same,normalised cell number,[11]; [16],0.98
same,normalised cell number,[11]; [17],0.88
same,fold change,[12]; [18],0.938 (inactive) and 0.873 (inactive) and 0.834 (inactive)
same,fold change,[12]; [19],0.931 and 1.11 and 5.05
same,cell count,[12]; [20],3460 and 8350 and 10600
same,cell count,[12]; [21],3690 and 9570 and 12700
same,z-score,[13]; [22],-0.172 (inactive)
same,z-score,[13]; [23],0.00604
same,remaining NAD,[14],10 nM (inactive)
Clc1ccc(Cn2c(CN3CCCC3)nc3ccccc32)cc1,survival,[1],21.8 (inactive)
same,parasite load remaining,[2],30.7% (inactive) and 102% (inactive)
same,viability,[2],47.8% and 90.5%
same,nuclear beta-catenin stimulation,[3]; at 10 µM,3.1% (inactive)
same,nuclear beta-catenin stimulation,"[3]; stimulation, at 2 µM",3%
same,insulin secretion stimulation,[4],4.9% (inactive)
same,viability decrease,[5],-123% (inactive)
same,tube area decrease,[6],14.2% (inactive)
same,GLP1 secretion stimulation,[7],6.1% (inactive)
same,inhibition of viability,[8],34% (inactive)
same,viability decrease (inhibition),[9],61.5% (active)
same,viability decrease (inhibition),[10],19.7% (inactive)
same,red/green cell ratio (normalised),[11],0.77 (inactive)
same,normalised cell number,[11]; [16],1.28
same,normalised cell number,[11]; [17],0.98
same,fold change,[12]; [18],1.11 (inactive) and 0.92 (inactive)
same,fold change,[12]; [19],2.1 and 1.3
same,cell count,[12]; [20],5510 and 8130
same,cell count,[12]; [21],4960 and 8840
same,z-score,[13]; [22],0.821 (inactive)
same,z-score,[13]; [23],0.481
same,remaining NAD,[14],10 nM (inactive)
Cc1nc(Nc2ncc(C(=O)Nc3c(C)cccc3Cl)s2)cc(N2CCN(CCO)CC2)n1,nuclear beta-catenin stimulation,[3]; at 10 µM,69.4% (active)
same,nuclear beta-catenin stimulation,"[3]; stimulation, at 2 µM",65.2%
same,insulin secretion stimulation,[4],-0.7% (inactive)
same,viability decrease,[5],-182% (inactive)
same,tube area decrease,[6],62.2% (active)
same,GLP1 secretion stimulation,[7],2.2% (inactive)
same,inhibition of viability,[8],69.7% (active)
same,viability decrease (inhibition),[9],87.2% (active)
same,viability decrease (inhibition),[10],100% (active)
same,red/green cell ratio (normalised),[11],1.54 (inactive)
same,normalised cell number,[11]; [16],0.38
same,normalised cell number,[11]; [17],0.58
same,fold change,[12]; [18],0.896 (inactive) and 0.9 (inactive)
same,fold change,[12]; [19],0.654 and 0.731
same,cell count,[12]; [20],470 and 582
same,cell count,[12]; [21],524 and 647
same,z-score,[13]; [22],4.95 (active)
same,z-score,[13]; [23],-1.77
same,viability,"[15]; at 0.000305 µM, OCI-C5x cells, with rucaparib 10 µM, 100% = cells with rucaparib alone",102% (inactive)
same,viability,"[15]; at 0.000305 µM, OCI-C5x cells, without rucaparib",117% (inactive)
same,viability,"[15]; at 0.000305 µM, OCI-P5x cells, with rucaparib 20 µM, 100% = cells with rucaparib alone",103% (inactive)
same,viability,"[15]; at 0.000305 µM, OCI-P5x cells, without rucaparib",98.9% (active)
same,viability,"[15]; at 0.00122 µM, OCI-C5x cells, with rucaparib 10 µM, 100% = cells with rucaparib alone",99.9% (active)
same,viability,"[15]; at 0.00122 µM, OCI-C5x cells, without rucaparib",114% (inactive)
same,viability,"[15]; at 0.00122 µM, OCI-P5x cells, with rucaparib 20 µM, 100% = cells with rucaparib alone",54.8% (active)
same,viability,"[15]; at 0.00122 µM, OCI-P5x cells, without rucaparib",97.2% (active)
same,viability,"[15]; at 0.00488 µM, OCI-C5x cells, with rucaparib 10 µM, 100% = cells with rucaparib alone",107% (inactive)
same,viability,"[15]; at 0.00488 µM, OCI-C5x cells, without rucaparib",108% (inactive)
same,viability,"[15]; at 0.00488 µM, OCI-P5x cells, with rucaparib 20 µM, 100% = cells with rucaparib alone",52.6% (active)
same,viability,"[15]; at 0.00488 µM, OCI-P5x cells, without rucaparib",81.3% (active)
